The other results are listed elsewhere or left out. How many sequences the whole screen found active is unknown.
Biological target: furin, P09958
Assay: furin cleavage Z-score vs untreated control; higher = more cleavage, active = 3.5 or more, inactive = 1 or less, 8 variable residues between constant flanks
Summary of the method: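 Magnetic beads held 8-mer peptides by the N-terminus, each fused to a cDNA oligonucleotide, and purified furin was added for 7.5, 15 or 30 min. Released DNA was sequenced after PCR adapter tagging. The cleavage Z-score is the log count relative to furin-free reactions, lowess-adjusted and divided by median absolute deviation.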
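Note: purified furin at 1:10 enzyme:substrate in 50 mM HEPES pH 7.5.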

Chain of furin, P09958 (P09958 whole entry): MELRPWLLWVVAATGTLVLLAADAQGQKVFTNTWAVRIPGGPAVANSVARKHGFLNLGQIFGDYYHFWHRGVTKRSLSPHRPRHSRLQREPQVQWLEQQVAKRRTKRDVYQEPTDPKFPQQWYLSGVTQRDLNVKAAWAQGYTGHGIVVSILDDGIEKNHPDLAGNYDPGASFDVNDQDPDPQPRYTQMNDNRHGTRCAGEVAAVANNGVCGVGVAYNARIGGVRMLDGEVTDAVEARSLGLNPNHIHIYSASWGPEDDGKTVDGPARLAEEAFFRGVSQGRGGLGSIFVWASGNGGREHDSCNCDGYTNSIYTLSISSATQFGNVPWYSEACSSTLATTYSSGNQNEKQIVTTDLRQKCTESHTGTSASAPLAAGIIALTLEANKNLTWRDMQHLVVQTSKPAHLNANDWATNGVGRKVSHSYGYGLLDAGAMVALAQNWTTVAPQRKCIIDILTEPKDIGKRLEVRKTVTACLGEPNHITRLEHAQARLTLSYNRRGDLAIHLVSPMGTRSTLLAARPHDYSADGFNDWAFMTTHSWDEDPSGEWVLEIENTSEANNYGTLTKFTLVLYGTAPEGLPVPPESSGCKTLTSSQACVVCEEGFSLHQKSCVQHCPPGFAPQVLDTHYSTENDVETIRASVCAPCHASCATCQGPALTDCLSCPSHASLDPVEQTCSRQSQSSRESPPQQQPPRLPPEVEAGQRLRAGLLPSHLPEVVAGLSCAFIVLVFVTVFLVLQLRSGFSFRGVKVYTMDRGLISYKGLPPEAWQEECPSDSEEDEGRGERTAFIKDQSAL

B1: HC1359 (peptide)
chain: CADPDLSDGSAGNASASA
7.5 min
  furin cleavage Z-score: -1.03 (inactive)
15 min
  furin cleavage Z-score: -0.792 (inactive)
30 min
  furin cleavage Z-score: -0.78 (inactive)

B2: HC2096 (peptide)
chain: CAVVCCSMSGAGNASASA
7.5 min
  furin cleavage Z-score: -0.582 (inactive)
15 min
  furin cleavage Z-score: -1.33 (inactive)
30 min
  furin cleavage Z-score: -0.463 (inactive)

B3: FS-2714 (peptide)
chain: CARLRRFQKGAGNASASA
7.5 min
  furin cleavage Z-score: -0.592 (inactive)
15 min
  furin cleavage Z-score: -0.736 (inactive)
30 min
  furin cleavage Z-score: -0.569 (inactive)

B4: FS-3034 (peptide)
chain: CARQKKTTGGAGNASASA
7.5 min
  furin cleavage Z-score: -1.15 (inactive)
15 min
  furin cleavage Z-score: -0.895 (inactive)
30 min
  furin cleavage Z-score: -0.562 (inactive)

B5: FS-2144 (peptide)
chain: CARHRRAAGGAGNASASA
7.5 min
  furin cleavage Z-score: 5.47 (active)
15 min
  furin cleavage Z-score: 4.69 (active)
30 min
  furin cleavage Z-score: 5.6 (active)

B6: FS-2684 (peptide)
chain: CARILRSAWGAGNASASA
7.5 min
  furin cleavage Z-score: -1.8 (inactive)
15 min
  furin cleavage Z-score: 0.635 (inactive)
30 min
  furin cleavage Z-score: 0.838 (inactive)

B7: FS-2765 (peptide)
chain: CARQRRPHGGAGNASASA
7.5 min
  furin cleavage Z-score: -0.899 (inactive)
15 min
  furin cleavage Z-score: -0.697 (inactive)
30 min
  furin cleavage Z-score: -0.913 (inactive)

B8: FS-3230 (peptide)
chain: CARQRRAAKGAGNASASA
7.5 min
  furin cleavage Z-score: 5.82 (active)
15 min
  furin cleavage Z-score: 8.24 (active)
30 min
  furin cleavage Z-score: 7.16 (active)

B9: FS-2357 (peptide)
chain: CARPLRDAGGAGNASASA
7.5 min
  furin cleavage Z-score: 0.0621 (inactive)
15 min
  furin cleavage Z-score: -0.105 (inactive)
30 min
  furin cleavage Z-score: -0.644 (inactive)

B10: FS-2588 (peptide)
chain: CARQRRAAGGAGNASASA
7.5 min
  furin cleavage Z-score: 4.04 (active)
15 min
  furin cleavage Z-score: 2.03
30 min
  furin cleavage Z-score: 3.5 (active)

B11: FS-2945 (peptide)
chain: CARHRRIHSGAGNASASA
7.5 min
  furin cleavage Z-score: -0.899 (inactive)
15 min
  furin cleavage Z-score: -0.653 (inactive)
30 min
  furin cleavage Z-score: -0.511 (inactive)

B12: FS-1723 (peptide)
chain: CARIRRNAKGAGNASASA
7.5 min
  furin cleavage Z-score: 9.77 (active)
15 min
  furin cleavage Z-score: 9.21 (active)
30 min
  furin cleavage Z-score: 7.23 (active)

B13: HC1574 (peptide)
chain: CASWLGNIIMAGNASASA
7.5 min
  furin cleavage Z-score: -0.174 (inactive)
15 min
  furin cleavage Z-score: -0.173 (inactive)
30 min
  furin cleavage Z-score: 0.459 (inactive)

B14: HC2223 (peptide)
chain: CAEVVTSTAVAGNASASA
7.5 min
  furin cleavage Z-score: -1.08 (inactive)
15 min
  furin cleavage Z-score: 1.73
30 min
  furin cleavage Z-score: 0.704 (inactive)

B15: HC1529 (peptide)
chain: CAGDDLVVICAGNASASA
7.5 min
  furin cleavage Z-score: -1.44 (inactive)
15 min
  furin cleavage Z-score: -0.0771 (inactive)
30 min
  furin cleavage Z-score: -0.978 (inactive)

B16: HC1314 (peptide)
chain: CAEPPVVHGCAGNASASA
7.5 min
  furin cleavage Z-score: 0.438 (inactive)
15 min
  furin cleavage Z-score: 1.71
30 min
  furin cleavage Z-score: -0.723 (inactive)

B17: FS-2944 (peptide)
chain: CARHRRATGAAGNASASA
7.5 min
  furin cleavage Z-score: 6.7 (active)
15 min
  furin cleavage Z-score: 5.37 (active)
30 min
  furin cleavage Z-score: 4.1 (active)

B18: FS-1896 (peptide)
chain: CARHLRSAGSAGNASASA
7.5 min
  furin cleavage Z-score: 1.18
15 min
  furin cleavage Z-score: -0.11 (inactive)
30 min
  furin cleavage Z-score: 2.17

B19: FS-1946 (peptide)
chain: CARDRRAAGSAGNASASA
7.5 min
  furin cleavage Z-score: 6.35 (active)
15 min
  furin cleavage Z-score: 7.75 (active)
30 min
  furin cleavage Z-score: 5.91 (active)

B20: HC70 (peptide)
chain: CATTPCRGSWAGNASASA
7.5 min
  furin cleavage Z-score: -0.828 (inactive)
15 min
  furin cleavage Z-score: -1.44 (inactive)
30 min
  furin cleavage Z-score: -0.599 (inactive)

B21: EK6 (peptide)
chain: CAEGERGFFYAGNASASA
7.5 min
  furin cleavage Z-score: -2.12 (inactive)
15 min
  furin cleavage Z-score: -0.423 (inactive)
30 min
  furin cleavage Z-score: -2.28 (inactive)

B22: FS-1319 (peptide)
chain: CAEMSRTRRYAGNASASA
7.5 min
  furin cleavage Z-score: 5.42 (active)
15 min
  furin cleavage Z-score: 8.78 (active)
30 min
  furin cleavage Z-score: 8.64 (active)

B23: HC1558 (peptide)
chain: CADGAGKRVYAGNASASA
7.5 min
  furin cleavage Z-score: 1.53
15 min
  furin cleavage Z-score: 1.27
30 min
  furin cleavage Z-score: 0.404 (inactive)

B24: FS-192 (peptide)
chain: CASGHRTRRYAGNASASA
7.5 min
  furin cleavage Z-score: 7 (active)
15 min
  furin cleavage Z-score: 8.02 (active)
30 min
  furin cleavage Z-score: 8.16 (active)

B25: HC1062 (peptide)
chain: CATSQTLLFNAGNASASA
7.5 min
  furin cleavage Z-score: 0.00122 (inactive)
15 min
  furin cleavage Z-score: -0.692 (inactive)
30 min
  furin cleavage Z-score: -0.503 (inactive)

B26: FS-2350 (peptide)
chain: CARLKRDPGIAGNASASA
7.5 min
  furin cleavage Z-score: 3.26
15 min
  furin cleavage Z-score: 4.16 (active)
30 min
  furin cleavage Z-score: 3.42

B27: FS-1815 (peptide)
chain: CAVLKRDVDIAGNASASA
7.5 min
  furin cleavage Z-score: 1.04
15 min
  furin cleavage Z-score: -1.55 (inactive)
30 min
  furin cleavage Z-score: 0.353 (inactive)

B28: HC967 (peptide)
chain: CARLKPTLHGAGNASASA
7.5 min
  furin cleavage Z-score: -0.75 (inactive)
15 min
  furin cleavage Z-score: -0.713 (inactive)
30 min
  furin cleavage Z-score: 0.566 (inactive)

B29: FS-3142 (peptide)
chain: CAVRKRSPWLAGNASASA
7.5 min
  furin cleavage Z-score: -1.29 (inactive)
15 min
  furin cleavage Z-score: 0.44 (inactive)
30 min
  furin cleavage Z-score: 1.17

B30: FS-3141 (peptide)
chain: CAVRKRQVSLAGNASASA
7.5 min
  furin cleavage Z-score: -1.04 (inactive)
15 min
  furin cleavage Z-score: -0.0874 (inactive)
30 min
  furin cleavage Z-score: 0.617 (inactive)

B31: FS-2043 (peptide)
chain: CARLKRDLATAGNASASA
7.5 min
  furin cleavage Z-score: 9.22 (active)
15 min
  furin cleavage Z-score: 11.3 (active)
30 min
  furin cleavage Z-score: 9.07 (active)

B32: FS-3140 (peptide)
chain: CAVRKRDLQTAGNASASA
7.5 min
  furin cleavage Z-score: 2.53
15 min
  furin cleavage Z-score: 5.9 (active)
30 min
  furin cleavage Z-score: 5.02 (active)

B33: FS-2991 (peptide)
chain: CARLKRLFLAAGNASASA
7.5 min
  furin cleavage Z-score: 0.382 (inactive)
15 min
  furin cleavage Z-score: -1.83 (inactive)
30 min
  furin cleavage Z-score: -1.56 (inactive)

B34: FS-2220 (peptide)
chain: CARLKRDRSAAGNASASA
7.5 min
  furin cleavage Z-score: 6.33 (active)
15 min
  furin cleavage Z-score: 8.55 (active)
30 min
  furin cleavage Z-score: 8.68 (active)

B35: HC2474 (peptide)
chain: CAKTPCSAHLAGNASASA
7.5 min
  furin cleavage Z-score: -0.289 (inactive)
15 min
  furin cleavage Z-score: -0.529 (inactive)
30 min
  furin cleavage Z-score: -1.11 (inactive)

B36: HC1708 (peptide)
chain: CAMEWCSQHLAGNASASA
7.5 min
  furin cleavage Z-score: 0.411 (inactive)
15 min
  furin cleavage Z-score: 0.726 (inactive)
30 min
  furin cleavage Z-score: 0.812 (inactive)

B37: HC1368 (peptide)
chain: CAEDVVCCSMAGNASASA
7.5 min
  furin cleavage Z-score: -0.171 (inactive)
15 min
  furin cleavage Z-score: 0.686 (inactive)
30 min
  furin cleavage Z-score: 0.101 (inactive)

B38: HC1882 (peptide)
chain: CATTQCSGSWAGNASASA
7.5 min
  furin cleavage Z-score: -0.496 (inactive)
15 min
  furin cleavage Z-score: -1.36 (inactive)
30 min
  furin cleavage Z-score: -0.763 (inactive)

B39: HC1234 (peptide)
chain: CAFRVGLHEYAGNASASA
7.5 min
  furin cleavage Z-score: -0.864 (inactive)
15 min
  furin cleavage Z-score: -0.389 (inactive)
30 min
  furin cleavage Z-score: -0.313 (inactive)

B40: HC2419 (peptide)
chain: CAEVPCHRPPAGNASASA
7.5 min
  furin cleavage Z-score: -0.0603 (inactive)
15 min
  furin cleavage Z-score: 1.24
30 min
  furin cleavage Z-score: -0.795 (inactive)

B41: HC1414 (peptide)
chain: CAEACSLTPPAGNASASA
7.5 min
  furin cleavage Z-score: 0.244 (inactive)
15 min
  furin cleavage Z-score: -0.208 (inactive)
30 min
  furin cleavage Z-score: -0.022 (inactive)

B42: FS-2598 (peptide)
chain: CARRRRQLDPAGNASASA
7.5 min
  furin cleavage Z-score: 8.96 (active)
15 min
  furin cleavage Z-score: 10.1 (active)
30 min
  furin cleavage Z-score: 7.56 (active)

B43: FS-1790 (peptide)
chain: CARRTRSFSWAGNASASA
7.5 min
  furin cleavage Z-score: 0.729 (inactive)
15 min
  furin cleavage Z-score: 1.95
30 min
  furin cleavage Z-score: 2.68

B44: FS-2601 (peptide)
chain: CARRTRFISLAGNASASA
7.5 min
  furin cleavage Z-score: -0.682 (inactive)
15 min
  furin cleavage Z-score: 1.63
30 min
  furin cleavage Z-score: 1.87

B45: FS-2794 (peptide)
chain: CARRRRQEEKAGNASASA
7.5 min
  furin cleavage Z-score: -0.167 (inactive)
15 min
  furin cleavage Z-score: 1.69
30 min
  furin cleavage Z-score: -1.54 (inactive)

B46: FS-2521 (peptide)
chain: CARRTRSRSPAGNASASA
7.5 min
  furin cleavage Z-score: 2.04
15 min
  furin cleavage Z-score: 2.53
30 min
  furin cleavage Z-score: 4.49 (active)

B47: FS-3067 (peptide)
chain: CARRRRSMDPAGNASASA
7.5 min
  furin cleavage Z-score: 8 (active)
15 min
  furin cleavage Z-score: 9.64 (active)
30 min
  furin cleavage Z-score: 7.14 (active)

B48: FS-2076 (peptide)
chain: CARRRRELDPAGNASASA
7.5 min
  furin cleavage Z-score: 11.6 (active)
15 min
  furin cleavage Z-score: 10.7 (active)
30 min
  furin cleavage Z-score: 8.52 (active)
